Measured values from PubChem BioAssay AID1159580 (chemical genetic matrix, 2015).
Where “and” joins values, the source holds several entries; their conditions need not be identical. Identical values can stand only once. Hit rate of the full screen: of about 5,500 compounds, about 2,000 (36%) were called active. Roughly 18% stayed inconclusive and do not appear here. Rule as the data show it: active = normalized growth mostly below about 0.91 (no sharp cut-off); inconclusive = no clear call, values can overlap the other calls; inactive = mostly above about 0.92. Some of the results follow.

Test: chemical genetic growth profiling, strain panel (AID 1159580);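 also: tested at 20 µM; growth read once vehicle control cultures reached saturation at 30 °C; 1 = growth at the plate median or of vehicle wells; lower values mean less growth of the strain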
Settings: S. cerevisiae deletion strains, growth OD

Measured: normalized growth

COc1c(O)cc2c(-c3ccccc3)cc(=O)oc2c1OC
active: locus YMR307W, strain GAS1, active compounds read low 1.67 [resistant]
inactive: locus YAL021C, strain ccr4, active compounds read low 0.994 | locus YAL026C, strain drs2, active compounds read low 1.01 | locus YAL030W, strain snc1, active compounds read low 0.992 | locus YBL061C, strain skt5, active compounds read low 1.01 | locus YBR009C, strain hhf1, active compounds read low 0.994 | locus YBR021W, strain FUR4, active compounds read low 0.982 | locus YBR023C, strain chs3, active compounds read low 0.994 | locus YBR171W, strain sec66, active compounds read low 1.01 | locus YBR229C, strain ROT2, active compounds read low 0.995 | locus YBR231C, strain swc5, active compounds read low 1 | locus YBR279W, strain paf1, active compounds read low 0.995 | locus YCL011C, strain gbp2, active compounds read low 0.995 | locus YCL016C, strain dcc1, active compounds read low 0.993 | locus YCL029C, strain bik1, active compounds read low 0.964 | locus YCL061C, strain MRC1, active compounds read low 0.994 | locus YCL069W, strain vba3, active compounds read low 1.01 | locus YCR088W, strain abp1, active compounds read low 0.995 | locus YDL005C, strain med2, active compounds read low 0.99 | locus YDL035C, strain GPR1, active compounds read low 1.05 | locus YDL040C, strain nat1, active compounds read low 0.997 | locus YDL074C, strain BRE1, active compounds read low 1.01 | locus YDL101C, strain DUN1, active compounds read low 0.99 | locus YDL134C, strain PPH21, active compounds read low 1.03 | locus YDL185W, strain tfp1, active compounds read low 0.95 | locus YDL192W, strain arf1, active compounds read low 0.988 | locus YDR001C, strain nth1, active compounds read low 0.987 | locus YDR069C, strain doa4, active compounds read low 1.02 | locus YDR101C, strain arx1, active compounds read low 1.01 | locus YDR137W, strain rgp1, active compounds read low 0.889 | locus YDR159W, strain sac3, active compounds read low 0.999 | locus YDR162C, strain NBP2, active compounds read low 1.01 | locus YDR195W, strain ref2 0.989 | locus YDR297W, strain sur2, active compounds read low 1.02 | locus YDR318W, strain mcm21, active compounds read low 0.973 | locus YDR334W, strain swr1, active compounds read low 1 | locus YDR335W, strain msn5, active compounds read low 0.995 | locus YDR388W, active compounds read low 0.984 | locus YDR392W, strain spt3, active compounds read low 0.848 | locus YDR502C, strain sam2, active compounds read low 0.955 | locus YEL003W, strain gim4, active compounds read low 1.02 | locus YEL037C, strain rad23, active compounds read low 1 | locus YEL061C, strain CIN8 (second series), active compounds read low 0.995 | locus YER015W, strain faa2, active compounds read low 0.997 | locus YER016W, strain bim1, active compounds read low 1 | locus YER110C, active compounds read low 0.968 | locus YER111C, strain swi4, active compounds read low 0.997 | locus YER155C, strain BEM2 (second series), active compounds read low 1.02 | locus YER155C, strain BEM2, active compounds read low 0.989 | locus YER167W, strain BCK2, active compounds read low 0.988 | locus YFR010W, strain ubp6, active compounds read low 1.02 | locus YGL078C, strain dbp3, active compounds read low 1 | locus YGL086W, strain mad1, active compounds read low 0.996 | locus YGL167C, strain pmr1, active compounds read low 0.971 | locus YGL173C, strain kem1, active compounds read low 1.01 | locus YGL227W, strain vid30, active compounds read low 0.996 | locus YGL240W, strain doc1, active compounds read low 1.02 | locus YGL248W, strain PDE1, active compounds read low 1.02 | locus YGL253W, strain hxk2, active compounds read low 1.02 | locus YGR135W, strain pre9, active compounds read low 0.954 | locus YGR252W, strain gcn5, active compounds read low 1.06 | locus YHR013C, strain ard1, active compounds read low 0.978 | locus YHR027C, strain rpn1, active compounds read low 0.987 | locus YHR030C, strain SLT2, active compounds read low 0.993 and 1.06 | locus YHR079C, strain IRE1 (second series), active compounds read low 0.959 | locus YHR079C, strain IRE1, active compounds read low 1.05 | locus YHR094C, strain hxt1, active compounds read low 0.983 | locus YHR129C, strain ARP1, active compounds read low 1.01 | locus YHR142W, strain chs7, active compounds read low 0.965 | locus YHR200W, strain rpn10, active compounds read low 0.986 | locus YIL066C, strain RNR3, active compounds read low 1 | locus YIL073C, strain SPO22, active compounds read low 0.905 | locus YIL125W, strain kgd1, active compounds read low 0.992 | locus YIR030C, strain dcg1, active compounds read low 0.957 | locus YJL092W, strain hpr5, active compounds read low 0.991 | locus YJL095W, strain BCK1 (second series), active compounds read low 0.999 | locus YJL095W, strain BCK1, active compounds read low 1.11 and 1.04 | locus YJL115W, strain asf1, active compounds read low 0.995 | locus YJL129C, strain trk1, active compounds read low 0.948 | locus YJL134W, strain LCB3, active compounds read low 0.993 | locus YJL154C, strain vps35, active compounds read low 0.985 | locus YJL164C, strain tpk1, active compounds read low 0.974 | locus YJL166W, strain qcr8, active compounds read low 0.999 | locus YJL168C, strain set2, active compounds read low 0.965 | locus YJL187C, strain SWE1 (second series), active compounds read low 1 | locus YJL187C, strain SWE1, active compounds read low 0.989 | locus YJR043C, strain POL32, active compounds read low 1.04 | locus YJR066W, strain TOR1, active compounds read low 0.984 | locus YKL009W, strain mrt4, active compounds read low 0.996 | locus YKL068W, active compounds read low 0.985 | locus YKL085W, strain MDH1 (second series), active compounds read low 0.973 | locus YKL085W, strain MDH1, active compounds read low 0.973 | locus YKL160W, strain elf1, active compounds read low 0.983 | locus YKL190W, strain CNB1, active compounds read low 0.99 | locus YKR001C, strain vps1, active compounds read low 0.946 | locus YKR026C, strain gcn3, active compounds read low 1 | locus YKR091W, strain srl3, active compounds read low 0.995 | locus YLL001W, strain dnm1, active compounds read low 0.962 | locus YLL026W, active compounds read low 1 | locus YLL041C, strain sdh2, active compounds read low 0.998 | locus YLR027C, strain aat2, active compounds read low 1 | locus YLR039C, strain RIC1, active compounds read low 0.979 | locus YLR058C, strain SHM2, active compounds read low 1.01 | locus YLR102C, strain apc9, active compounds read low 0.983 | locus YLR113W, strain HOG1, active compounds read low 1.03 | locus YLR221C, strain rsa3, active compounds read low 1.04 | locus YLR258W, strain gsy2, active compounds read low 1.01 | locus YLR262C, strain YPT6 (second series), active compounds read low 0.878 | locus YLR268W, strain sec22, active compounds read low 0.975 | locus YLR320W, strain mms22, active compounds read low 1.02 | locus YLR330W, strain CHS5, active compounds read low 0.985 | locus YLR342W, strain FKS1, active compounds read low 1 | locus YLR357W, strain rsc2, active compounds read low 0.95 | locus YLR370C, strain arc18, active compounds read low 0.99 | locus YLR371W, strain rom2, active compounds read low 0.97 | locus YLR384C, strain iki3, active compounds read low 0.988 | locus YLR418C, strain cdc73, active compounds read low 0.948 | locus YML016C, strain PPZ1, active compounds read low 1 | locus YML032C, strain rad52, active compounds read low 0.995 | locus YML120C, strain ndi1, active compounds read low 0.966 | locus YML124C, strain tub3, active compounds read low 0.971 | locus YMR058W, strain fet3, active compounds read low 1.01 | locus YMR078C, strain ctf18, active compounds read low 0.961 | locus YMR125W, strain sto1, active compounds read low 0.973 | locus YMR129W, active compounds read low 0.995 | locus YMR205C, strain PFK2, active compounds read low 0.936 | locus YMR223W, strain ubp8, active compounds read low 0.978 | locus YMR231W, strain pep5, active compounds read low 0.995 | locus YMR263W, strain SAP30, active compounds read low 0.989 | locus YNL067W, strain RPL9B, active compounds read low 1.01 | locus YNL071W, strain lat1, active compounds read low 0.993 | locus YNL128W, strain TEP1, active compounds read low 1 | locus YNL153C, strain GIM3, active compounds read low 1 | locus YNL183C, strain NPR1, active compounds read low 0.994 | locus YNL209W, strain ssb2, active compounds read low 0.991 | locus YNL233W, strain BNI4, active compounds read low 1.01 | locus YNL248C, strain rpa49, active compounds read low 1.03 | locus YNL250W, strain rad50, active compounds read low 0.915 | locus YNL271C, strain bni1, active compounds read low 0.973 | locus YNL298W, strain CLA4, active compounds read low 1.01 | locus YNL307C, strain MCK1, active compounds read low 0.95 | locus YNL322C, strain KRE1 (second series), active compounds read low 0.982 | locus YNR049C, strain mso1, active compounds read low 1.01 | locus YNR052C, strain pop2, active compounds read low 0.99 | locus YOL012C, strain htz1 1.04 | locus YOL147C, strain pex11, active compounds read low 0.968 | locus YOR001W, strain rrp6, active compounds read low 1.02 | locus YOR061W, strain CKA2, active compounds read low 1 | locus YOR069W, strain VPS5, active compounds read low 0.994 | locus YOR070C, strain gyp1, active compounds read low 0.999 | locus YOR080W, strain dia2, active compounds read low 1.02 | locus YOR083W, strain WHI5, active compounds read low 0.984 | locus YOR106W, strain vam3, active compounds read low 0.967 | locus YOR136W, strain idh2, active compounds read low 0.977 | locus YOR144C, strain elg1, active compounds read low 0.989 | locus YOR184W, strain ser1, active compounds read low 1.03 | locus YOR231W, strain MKK1, active compounds read low 1.06 | locus YOR265W, strain rbl2, active compounds read low 0.987 | locus YOR270C, strain vph1, active compounds read low 1.01 | locus YOR290C, strain snf2, active compounds read low 0.967 | locus YOR316C, strain cot1, active compounds read low 0.962 | locus YPL051W, strain arl3, active compounds read low 1.02 | locus YPL055C, strain LGE1, active compounds read low 1.06 | locus YPL078C, strain atp4, active compounds read low 0.969 | locus YPL106C, strain sse1, active compounds read low 0.983 | locus YPL240C, strain hsp82, active compounds read low 1 | locus YPL256C, strain CLN2, active compounds read low 1.02 | locus YPR119W, strain clb2, active compounds read low 0.947 | locus YPR141C, strain kar3, active compounds read low 0.968 | locus YPR163C, strain tif3, active compounds read low 0.98 | locus YPR167C, strain met16, active compounds read low 0.968 | strain wtn01, active compounds read low 0.991
